Screening results from PubChem.
Pf Dd2 inh – Plasmodium falciparum Dd2 growth inhibition. AID 1347417. 120,000 tested, 4.3% active. P. falciparum Dd2 growth, SYBR Green, 72 h. Potency, µM (doses to about 28.9 µM), for inactives: top-dose activity, negative = inhibition, usual class: inhibitors; active = well fitted inhibition curve with a large enough effect;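 note: plate controls were DMSO vehicle for no effect and reference drug for full effect; nearly all actives have a fitted effect of over 65% in size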
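Infected erythrocytes (Dd2, 0.3% parasitemia, 2.5% hematocrit final) are added to compound in RPMI-1640/Albumax II medium, grown 72 h at 37C in low oxygen, then lysed with saponin/Triton-X containing SYBR Green and read by fluorescence.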
* hit, by the source's call; [ ] = remark or other dose. This is one part of a sample in which hits are shown more often than they occur. Potency is the fitted concentration of half-maximal effect.

For O=C1c2cc(N3CCOCC3)nc(-c3cccc(F)c3)c2CN1CC1CC1 the results were Pf Dd2 inh inactive.
`COCc1noc([C@@H]2CC(F)(F)CN2C(=O)c2cc(C)[nH]n2)n1` gave Pf Dd2 inh -1%.
Screening CCc1ccc2nc(N3CCN(C(=O)C4CC4)CC3)sc2c1 returned Pf Dd2 inh inactive.
Screening CNC(=O)CCn1ncc2cc(OC3CCc4cccc(-c5ccnc(OC)c5)c43)ccc21 (configuration not stated) returned Pf Dd2 inh -7%.
`COc1cccc(-c2cc(C3CCN(C(=O)Nc4ccc(F)cc4)CC3)[nH]n2)c1` gave Pf Dd2 inh 5.6µM*.
For COc1cc(C(CC(=O)Nc2cccc(C(C)=O)c2)N2Cc3ccccc3C2=O)cc(OC)c1OC (configuration not stated) the results were Pf Dd2 inh 10µM*.
CCN1c2cc(C(=O)Nc3cccc(OC(F)(F)F)c3)ccc2C(=O)N2CCCCC21 (configuration not stated) was read as Pf Dd2 inh 4.5µM*.
Screening COc1cccc(CC(=O)N2CCc3nn(Cc4ccccc4)c(=O)n3CC2)c1 returned Pf Dd2 inh inactive.
For O=C(Cn1nc2n(c1=O)CCCCC2)Nc1ccccc1C(F)(F)F the results were Pf Dd2 inh 37%.
`CC1CCN(C(=O)c2c(NC(=O)c3ccccc3Cl)sc3c2CCC(C(C)(C)C)C3)CC1` (configuration not stated) gave Pf Dd2 inh 11µM*.
CC(C)CNC(=O)Cc1cccn1-c1ccc(F)cc1 was read as Pf Dd2 inh inactive.
COCC(=O)N1CC[C@]2(O)CCN(C(=O)c3ccc(C(C)=O)s3)C[C@@H]2C1 was read as Pf Dd2 inh -10%.
CCCNC(=O)N1CCCN(S(=O)(=O)c2ccccc2)CCC(=O)NCC1 was read as Pf Dd2 inh 6%.
O=C(N[C@H]1CO[C@H]2[C@@H]1OC[C@@H]2n1nnnc1Oc1ccc(-n2cncn2)cc1)C1CCCCC1 was read as Pf Dd2 inh 12%.
For COC(=O)c1ccc(NC(=O)CC2Nc3cc(C)c(C)cc3NC2=O)cc1 (configuration not stated) the results were Pf Dd2 inh 4µM*.
For O=C(NC1CCCCC1)[C@@H]1C[C@@H](O)CN1C1CCN(C(=O)c2nccc3ccccc23)CC1 the results were Pf Dd2 inh -25%.
Screening Cc1ccc(Nc2nc3ccc(C(=O)c4ccccc4)cc3n3c(C)nnc23)c(C)c1 returned Pf Dd2 inh inactive.
For CS(=O)(=O)N1CCCN(C(=O)CN2CCCC2=O)CCNC(=O)CC1c1ccccc1 (configuration not stated) the results were Pf Dd2 inh -25%.
Cc1ccc(S(=O)(=O)N2CCN(Cc3cc(=O)n4nc(-c5ccccc5Cl)sc4n3)CC2)cc1 was read as Pf Dd2 inh 15%.
For CC(C)C(=O)N1Cc2ccccc2CC2(CCN(CC3CCNCC3)C2)C1 (configuration not stated) the results were Pf Dd2 inh 2%.
For COc1ccc2c(CNCc3cccs3)c(C(=O)O)n(Cc3ccccc3)c2c1 the results were Pf Dd2 inh -18%.
Screening CSc1cccc(NC(=O)c2ccc3c(c2)c(C)c(C)n3Cc2ccc(F)cc2)c1 returned Pf Dd2 inh 10µM*.
Screening c1cc(-c2cc(-c3cn[nH]c3)cn3cncc23)ccn1 returned Pf Dd2 inh inactive.
COCCNC(=O)Cc1csc2nc(C)c(-c3cc(C)n(-c4ccccc4F)n3)c(=O)n12 was read as Pf Dd2 inh -15%.
Screening Cc1ccc(S(N)(=O)=O)cc1C(=O)N1CCN(c2ccccc2)C(=O)C1 returned Pf Dd2 inh -9%.
Screening Cc1cnc(-c2cccnc2)n1C1CCN(C(=O)c2ccncc2)CC1 returned Pf Dd2 inh 5%.
`COc1ccc(C(=O)N2CCC(N3C(=O)[C@H](OC)[C@@H]3c3ccncc3)CC2)cc1` gave Pf Dd2 inh 14%.
Cc1ccc(-n2nc(C(=O)N3CCN(c4cc(C)ccc4C)CC3)c3c4ccccc4n(C)c3c2=O)cc1 was read as Pf Dd2 inh 31%.
COc1ccc(C(=O)N2C(C(=O)N3CCOCC3)COC23CCN(C(=O)C2CCC2)CC3)cc1 (configuration not stated) was read as Pf Dd2 inh -10%.
Screening O=C(c1cccc(Cl)c1)N1CCc2nc(-c3ccccc3)nc(-c3ccc(Cl)cc3)c2C1 returned Pf Dd2 inh -21%.
